The panel holds about 83,000 compounds, 20% with a hit somewhere; the sample as a whole holds those more often.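 Step 1: grow cells in 96-well plates. Step 2: add test compound at a single concentration. Step 3: incubate 48 h. Step 4: record percent growth.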 Values without a mark were called inactive. Active and inactive are the calls of the source. How the source made its calls: active means growth percent below 10; inactive means the rest.
Assays:
Assay in all cases: NCI-60 one-dose screen, 48 h (100 = growth as untreated, 0 = no growth, -100 = all killed)
[1] = system: NCI-H23 lung; details: 10 µM unless noted
[2] = system: NCI-H226 lung; details: 10 µM unless noted
[3] = system: NCI-H322M lung; details: 10 µM unless noted
[4] = system: HOP-62 NSCLC; details: 10 µM unless noted
[5] = system: NCI-H460 lung; details: 10 µM unless noted
[6] = system: NCI-H522 lung; details: 10 µM unless noted
[7] = system: 786-0 renal; details: 10 µM unless noted
[8] = system: COLO 205 colon; details: 10 µM unless noted
[9] = system: DU-145 prostate; details: 10 µM unless noted
[10] = system: K-562 leukemia; details: 10 µM unless noted
[11] = system: MALME-3M melanoma; details: 10 µM unless noted
[12] = system: MDA-MB-231 breast; details: 10 µM unless noted
[13] = system: RXF 393 renal; details: 10 µM unless noted
[14] = system: SF-268 CNS; details: 10 µM unless noted
[15] = system: SF-295 CNS; details: 10 µM unless noted
[16] = system: SF-539 CNS; details: 10 µM unless noted
[17] = system: UACC-257 melanoma; details: 10 µM unless noted
[18] = system: M14 melanoma; details: 10 µM unless noted
[19] = system: HOP-92 NSCLC; details: 10 µM
[20] = system: A549/ATCC NSCLC; details: 10 µM unless noted

Structure (SMILES): Cc1cc(C)c2sc(=O)n(Cc3nnc(SCCC(=O)O)o3)c2n1
- growth [1]: 101%
- growth [2]: 94.5%
- growth [3]: 98%
- growth [4]: 98.2%
- growth [5]: 105%
- growth [6]: 100%
- growth [7]: 104%
- growth [8]: 124%
- growth [9]: 108%
- growth [10]: 94.2%
- growth [11]: 99.2%
- growth [12]: 97.5%
- growth [13]: 89.2%
- growth [14]: 99.2%
- growth [15]: 101%
- growth [16]: 98.8%
- growth [17]: 101%
- growth [18]: 104%

Structure (SMILES): COc1ccc(N2C(=O)c3cc(Cl)ccc3NC2SCc2ccccc2)cc1 (stereo not drawn)
- growth [1]: 97%
- growth [2]: 96.2%
- growth [3]: 97.1%
- growth [4]: 102%
- growth [19]: 92.1%
- growth [6]: 87.4%
- growth [20]: 91.5%
- growth [7]: 92%
- growth [8]: 114%
- growth [9]: 106%
- growth [10]: 88.9%
- growth [11]: 99.2%
- growth [12]: 85.1%
- growth [13]: 101%
- growth [14]: 98.3%
- growth [15]: 102%
- growth [16]: 98.7%
- growth [17]: 97.7%

Structure (SMILES): CN(C)CCCOc1ccc2c(c1)CN(C(=O)c1cc(C(=O)N3Cc4cccc(F)c4C3)ccc1O)C2
- growth [1]: 102%
- growth [2]: 97.2%
- growth [3]: 105%
- growth [4]: 120%
- growth [5]: 105%
- growth [6]: 97.7%
- growth [7]: 108%
- growth [9]: 94.9%
- growth [10]: 88.8%
- growth [11]: 103%
- growth [12]: 103%
- growth [13]: 93.3%
- growth [14]: 100%
- growth [15]: 100%
- growth [16]: 91%
- growth [17]: 108%
- growth [18]: 106%

Structure (SMILES): O=S(=O)(NCCNc1nccc(-n2cnc3ccccc32)n1)c1ccc(Cl)cc1
- growth [1]: 101%
- growth [2]: 91.1%
- growth [3]: 95.3%
- growth [4]: 95.4%
- growth [19]: 90.2%
- growth [6]: 92.1%
- growth [20]: 103%
- growth [7]: 99%
- growth [8]: 104%
- growth [9]: 104%
- growth [10]: 97.6%
- growth [11]: 99.5%
- growth [12]: 90.6%
- growth [13]: 117%
- growth [14]: 92.3%
- growth [15]: 96.7%
- growth [16]: 91.2%
- growth [17]: 103%

Structure (SMILES): Brc1ccccc1/C=N/Nc1nc(N/N=C/c2ccccc2Br)nc(N2CCOCC2)n1
- growth [1]: 105%
- growth [2]: 95.1%
- growth [3]: 96.8%
- growth [4]: 108%
- growth [19]: 112%
- growth [6]: 86.6%
- growth [20]: 97.1%
- growth [7]: 61.3%
- growth [8]: 86.1%
- growth [9]: 98.3%
- growth [10]: 94.1%
- growth [11]: 143%
- growth [12]: 103%
- growth [13]: 69.6%
- growth [14]: 102%
- growth [15]: 85.5%
- growth [16]: 105%
- growth [17]: 104%

Structure (SMILES): COc1ccc(NC(=O)CSc2nnc(-c3ccc4nc(-c5ccc(OC)c(OC)c5)[nH]c4c3)o2)cc1OC
- growth [1]: 80.6%
- growth [2]: 93.1%
- growth [3]: 89.4%
- growth [4]: 98.8%
- growth [5]: 102%
- growth [6]: 95.1%
- growth [7]: 105%
- growth [8]: 113%
- growth [9]: 91.3%
- growth [10]: 108%
- growth [11]: 83.3%
- growth [12]: 93.5%
- growth [14]: 93.3%
- growth [15]: 107%
- growth [16]: 93.3%
- growth [17]: 106%

Structure (SMILES): CCCn1cnc2c(c1=N)C(c1ccc(F)cc1)c1sc3c(CC)cccc3c1O2 (stereo not drawn)
- growth [1]: 12.4%
- growth [2]: -2.38% (active)
- growth [3]: 52%
- growth [4]: 28.2%
- growth [5]: 2.7% (active)
- growth [20]: 17%
- growth [7]: 5.1% (active)
- growth [8]: -51.5% (active)
- growth [9]: 4.9% (active)
- growth [10]: 6.04% (active)
- growth [11]: 54.6%
- growth [12]: -19.8% (active)
- growth [13]: -17.3% (active)
- growth [14]: 18.8%
- growth [15]: 7.42% (active)
- growth [16]: -25.6% (active)
- growth [17]: 65.5%
- growth [18]: 13.3%

Structure (SMILES): Cc1nn(-c2ccccc2)c2ncnc(N/N=C/c3ccccc3)c12
- growth [1]: 97.3%
- growth [2]: 78.3%
- growth [3]: 95%
- growth [4]: 116%
- growth [5]: 95.6%
- growth [6]: 85.8%
- growth [20]: 92.4%
- growth [7]: 84.6%
- growth [9]: 91.2%
- growth [10]: 78.5%
- growth [12]: 109%
- growth [13]: 91.3%
- growth [14]: 91.7%
- growth [15]: 108%
- growth [16]: 103%
- growth [17]: 113%
- growth [18]: 103%

Structure (SMILES): CCCCCc1ccc(S(=O)(=O)Nc2cccc(-c3csc(NC(=O)CN4CCN(C)CC4)n3)c2)cc1
- growth [1]: 95.1%
- growth [3]: 100%
- growth [4]: 89.5%
- growth [5]: 21.5%
- growth [19]: 62.3%
- growth [6]: 89.5%
- growth [20]: 79.7%
- growth [7]: 63.8%
- growth [8]: 31%
- growth [9]: 82.4%
- growth [10]: 7.06% (active)
- growth [11]: 45.7%
- growth [12]: 74.2%
- growth [14]: 78.4%
- growth [15]: 104%
- growth [16]: 82.9%
- growth [17]: 93%

Structure (SMILES): NS(=O)(=O)c1ccc(Nc2nc(SCC(=O)c3ccc(Cl)cc3)nc3c2CCCC3)cc1
- growth [1]: 53.9%
- growth [2]: 56.6%
- growth [4]: 70%
- growth [5]: 21%
- growth [6]: 67.7%
- growth [20]: 38.9%
- growth [7]: 84.7%
- growth [8]: 46%
- growth [9]: 41.1%
- growth [10]: 27.9%
- growth [11]: 66.6%
- growth [12]: 49.6%
- growth [13]: 35.6%
- growth [14]: 62.2%
- growth [15]: 50.3%
- growth [16]: 62.3%
- growth [17]: 62.3%
- growth [18]: 59.6%

Structure (SMILES): C[C@H](CCC(=O)NCc1ccc(C(=O)Nc2ccccc2N)cc1)[C@H]1CC[C@H]2[C@@H]3[C@@H](O)C[C@@H]4C[C@H](O)CC[C@]4(C)[C@H]3CC[C@]12C
- growth [1]: 66.7%
- growth [3]: 79%
- growth [4]: 58.3%
- growth [5]: 60.8%
- growth [19]: 69.1%
- growth [6]: 37.8%
- growth [20]: 90.3%
- growth [7]: 71.4%
- growth [8]: 65.2%
- growth [9]: 84.1%
- growth [10]: 30.6%
- growth [11]: 45%
- growth [12]: 49.2%
- growth [13]: 55.3%
- growth [14]: 52.6%
- growth [15]: 69.1%
- growth [16]: 55.6%
- growth [17]: 63.7%

Structure (SMILES): CCN1CCN(Cc2cn(-c3ccc(S(N)(=O)=O)cc3)nn2)CC1
- growth [1]: 108%
- growth [3]: 106%
- growth [4]: 107%
- growth [5]: 108%
- growth [19]: 104%
- growth [6]: 97.8%
- growth [20]: 109%
- growth [7]: 102%
- growth [8]: 109%
- growth [9]: 108%
- growth [10]: 104%
- growth [11]: 111%
- growth [12]: 104%
- growth [13]: 116%
- growth [14]: 103%
- growth [15]: 105%
- growth [16]: 99.3%
- growth [17]: 107%

Structure (SMILES): Cc1ccc(S(=O)(=O)N(CC[C@@H]2C[C@H]2c2cc3ccccc3o2)S(=O)(=O)c2ccc(C)cc2)cc1
- growth [1]: 90.8%
- growth [3]: 95.4%
- growth [4]: 115%
- growth [5]: 104%
- growth [6]: 85.3%
- growth [20]: 94.9%
- growth [7]: 99.7%
- growth [8]: 115%
- growth [9]: 98.7%
- growth [10]: 83.1%
- growth [12]: 83.6%
- growth [13]: 103%
- growth [14]: 98.1%
- growth [15]: 101%
- growth [16]: 101%
- growth [17]: 84.9%
- growth [18]: 99%

Structure (SMILES): CNC(=O)c1cc(-c2ccc(NS(=O)(=O)c3ccc(C)cc3)cc2)nc2cccnc12
- growth [1]: 103%
- growth [3]: 110%
- growth [4]: 99.7%
- growth [5]: 107%
- growth [19]: 103%
- growth [6]: 91.6%
- growth [20]: 104%
- growth [7]: 110%
- growth [8]: 116%
- growth [9]: 113%
- growth [10]: 101%
- growth [11]: 101%
- growth [12]: 95%
- growth [13]: 133%
- growth [14]: 107%
- growth [15]: 108%
- growth [16]: 102%
- growth [17]: 105%

Structure (SMILES): C=C(C=O)[C@@H]1CC[C@]2(CO)CC[C@]3(C)[C@H](CC[C@@H]4[C@@]5(C)CCCNC(C)(C)[C@@H]5CC[C@]43C)[C@@H]12
- growth [1]: 63.5%
- growth [3]: 95.8%
- growth [4]: 88.9%
- growth [5]: 86%
- growth [6]: 77.6%
- growth [20]: 81.1%
- growth [7]: 94.3%
- growth [8]: 77.3%
- growth [9]: 53%
- growth [10]: -1.23% (active)
- growth [11]: 67%
- growth [12]: 90.8%
- growth [13]: 94.2%
- growth [14]: 83.9%
- growth [15]: 83.1%
- growth [16]: 71.8%
- growth [17]: 72.3%
- growth [18]: 61.3%

Structure (SMILES): CCC1=Cc2cc(OC)ccc2OC12C=Cc1cc(OC)ccc1O2 (stereo not drawn)
- growth [1]: 17%
- growth [3]: 50.2%
- growth [4]: 64.3%
- growth [5]: 4.15% (active)
- growth [19]: 57.3%
- growth [6]: -23.9% (active)
- growth [7]: 37.3%
- growth [8]: -6.28% (active)
- growth [9]: 19.9%
- growth [10]: 12.6%
- growth [11]: 58.4%
- growth [12]: 34.9%
- growth [14]: 39.2%
- growth [15]: 15.7%
- growth [16]: -23.7% (active)
- growth [17]: 79.6%

Structure (SMILES): Nc1nc(-c2cccc([N+](=O)[O-])c2)c(N=Nc2ccc(Br)cc2)s1
- growth [1]: -65% (active)
- growth [3]: -25.4% (active)
- growth [4]: -68.1% (active)
- growth [5]: -61% (active)
- growth [6]: -48.6% (active)
- growth [20]: -20.3% (active)
- growth [7]: -96.4% (active)
- growth [8]: -2.36% (active)
- growth [9]: -41.2% (active)
- growth [10]: 16.6%
- growth [11]: -62% (active)
- growth [12]: -46.6% (active)
- growth [13]: -92.3% (active)
- growth [14]: 26.2%
- growth [15]: -65.4% (active)
- growth [16]: -98% (active)
- growth [17]: 0.3% (active)
- growth [18]: -75.4% (active)
